We go through 6 compounds from PubChem BioAssay.

The structures appear in SMILES notation. Where “and” joins values, the source holds several entries; their conditions need not be identical. Identical values can stand only once. Calls of active or inactive are those of the source. Rule as the data show it, unless noted: active = nuclear beta-catenin stimulation mostly above about 4.2% (no sharp cut-off); inactive = mostly below about 10%.

Assay [1] is described as follows: Wnt pathway potentiators raising nuclear beta-catenin – imaging, WNT3A-conditioned medium, mouse C2C12, NPC library, primary screen (AID 1117326). The settings on record: stronger effect = higher value.
A short description of assay [2]: stimulators of insulin release from INS-1E, primary screen, cell-based, 5 mM glucose, NPC library (AID 1117329;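 active = compound raises insulin release from rat beta cells at 5 mM glucose, no numeric limit stated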). The conditions noted are these: rat INS-1E insulin secretion, at 10 µM, stronger effect = higher value.
Assay [3] is described as follows: growth inhibition of GSK3B-pretreated HCT116 cells – cell-based, CellTiter-Glo, 0.2 to 20 µM (AID 1117336;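 active = compounds lowering colon cancer cell viability after pretreatment blocking the GSK3B kinase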). The settings on record: HCT116 viability after GSK3B inhibitor, at 20 µM, stronger effect = higher value. Background: ATP-based viability assays read luminescence as a measure of living cells.
A short description of assay [4]: inhibition of endothelial tube formation, primary screen, imaging, VEGF stimulated, CD31 staining, tube area, NPC library (AID 1117340;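 active = compound that reduces growth-factor-driven endothelial tube area in a mixed cell culture, no cutoff stated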). The conditions noted are these: VEGF-stimulated ADSC/ECFC co-culture, at 10 µM, stronger effect = higher value.
Assay [5] can be described thus: GLP1 release stimulators, primary, NCI-H716, NPC library (AID 1117341;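 active = compound raises GLP1 secretion from the human gut endocrine cells, with no numeric limit stated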). The settings on record: NCI-H716 cells, at 10 µM, stronger effect = higher value.
A short description of assay [6]: HCT116 colon cancer cell growth inhibition, primary screen, CellTiter-Glo luminescence, NPC library (AID 1117342;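 active = compounds that lower survival of HCT116 colon cancer cells in the luminescence readout, no numeric limit stated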). The conditions noted are these: at 20 µM (top of the series).
Assay [7] can be described thus: reduced SW480 viability measured with CellTiter-Glo, NPC library, primary (AID 1117343;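 active = compounds that lower viability of the colon cancer cells in the luminescence readout, with no numeric limit stated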). The conditions noted are these: CellTiter-Glo luminescence; at 20 µM (top of the series).
The nature of assay [8]: NPC library primary testing for decreased DLD-1 cell viability via CellTiter-Glo (AID 1117346;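 active = compounds that lower survival of DLD-1 colon cancer cells in the luminescence readout, no cutoff given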). The settings on record: DLD-1 viability, CellTiter-Glo luminescence; at 20 µM (top of the series).
The target in assay [9] is 6-phosphogluconate dehydrogenase, decarboxylating (Homo sapiens) (UniProt P52209). In words: inhibition of human phosphogluconate dehydrogenase – biochemical, recombinant enzyme, NADPH absorbance, primary screen (AID 1159550;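 active = at least 20% inhibition of 6-phosphogluconate dehydrogenase activity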). The settings on record: recombinant 6PGD, NADPH absorbance 341 nm; at 10 µM; stronger effect = higher value.
Assay [10] can be described thus: EMT-state selective cytotoxicity in co-culture – imaging, PC-3E GFP, TEM4-18 mCherry, primary screen (AID 1345086;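 active = compounds killing one labelled cell type while sparing the other, by normalised counts and ratio limits, not self-fluorescent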;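 as to all read-outs here: cells exposed to compound for 72 h before imaging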;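 as to red/green cell ratio (normalised): normalised mesenchymal count divided by normalised epithelial count so high means epithelial killing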). The conditions noted are these: PC-3E GFP / TEM4-18 mCherry co-culture, imaging cell counts, at 1 µM; for red/green cell ratio (normalised): actives lie on both sides.
The subject of assay [11] is Aerobactin synthetase IucA (Klebsiella pneumoniae hvKP1). In words: IucA enzyme inhibition, primary screen, biochemical, Spectrum library (AID 1346200; call rule not given here;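 also: 100% = wells without compound and 0% = wells lacking enzyme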). The settings on record: malachite green pyrophosphate, A620, at 8 µM, stronger effect = lower value.
Assay [12] can be described thus: viability loss with induced miR-34 in A549 – imaging, A549 dox-inducible miR-34, nuclei and caspase counts, primary screen (AID 1347080;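 active = compounds whose cell count with miR-34 switched on is under 0.7 times the count with it off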). The settings on record: A549 miR-34 inducible, Hoechst nuclei count, 48 h.
Assay [13] in a line: MELAS cybrid and Rieske KO viability enhancers – cell-based, MELAS cybrids, Rieske KO mouse fibroblasts, CellTiter-Glo, primary screen (AID 1508586;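 active = mean z-score across replicates of 1.96 or higher in either the MELAS or the Rieske mutant cell line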;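 also: z relative to plate mean and SD of compound and empty wells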). The conditions noted are these: low glucose.
The target in assay [14] is NAD(+) hydrolase SARM1 (Homo sapiens) (UniProt Q6SZW1). In words: blocking NAD cleavage by SARM1 SAM-TIR – cell lysate, NAD-Glo luminescence (AID 1508614;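 active = compound whose remaining NAD level is above about 45 nM, limit read from the data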;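 also: higher remaining NAD means stronger inhibition of SARM1 NADase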). The settings on record: SAM-TIR HEK293T lysate NADase, at 1 µM, stronger effect = higher value.
The target of assay [15] is Mitogen-activated protein kinase 7 (Homo sapiens) (UniProt Q13164). Put plainly: Gal4-ERK5 driven luciferase induction – cell-based, HTS, primary screen (AID 1508626;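 active = luciferase signal above three times the same-plate solvent-only control wells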;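 also: luciferase driven by Gal4-ERK5 fusion binding five Gal4 sites before minimal TATA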). The settings on record: HeLa Gal4-ERK5 transactivation, 18 h, at 5 µM, stronger effect = higher value.
Assay [16] can be described thus: galactose survival enhancers in mitochondrial complex I cybrids – cell-based, galactose medium, ATP luminescence, primary screen (AID 1645843;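 active = z-score of at least 1.8 in each of two replicates, scored against plate mean and spread of sample wells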;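 also: positive z means more ATP and so rescue of galactose-driven cybrid death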). The settings on record: complex I mutant cybrid cells, 72 h, stronger effect = higher value.
Assay [17] can be described thus: yeast 75Q aggregation reduction – 75Q-TubU reporter (AID 1593). The conditions noted are these: Yeast 75Q polyglutamine aggregation reporter.
Assay [18] in a line: blockers of cytochrome c efflux from mitochondria – biochemical, purified mitochondria (AID 1603).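 Also: mouse liver mitochondria challenged with calcium chloride; signal normalized to the plate average as 100%.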 The settings on record: stronger effect = lower value.
Assay [19] can be described thus: polyglutamine aggregate formation blockers (AID 1604). The settings on record: polyglutamine-induced protein aggregation inhibition assay; stronger effect = higher value; tested at 2.5 µM.
The nature of assay [20]: P. berghei load reduction in hepatocytes – cell-based, HepG2, luciferase luminescence, HepG2 viability, primary screen (AID 624349; in the data active = parasite load remaining mostly below about 12%, no sharp cut-off; inactive = mostly above about 10%;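 also: 100% = mean of DMSO negative control wells on the same plate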). The settings on record: P. berghei liver stage in HepG2, luciferase luminescence, concentration not given here; parasite load remaining: stronger effect = lower value; viability: measured here: HepG2 viability without parasites.
The mark [21] stands for this setting: measured here: epithelial PC-3E GFP cell survival.
Setting [22] is: measured here: mesenchymal TEM4-18 mCherry cell survival.
Where [23] appears, read: MELAS cybrid survival, CellTiter-Glo 48 h, stronger effect = higher value.
Setting [24] is: Rieske KO mouse fibroblast survival, CellTiter-Glo 72 h.

6-phosphogluconate dehydrogenase, decarboxylating (Homo sapiens), sequence (P52209 whole entry, looked up): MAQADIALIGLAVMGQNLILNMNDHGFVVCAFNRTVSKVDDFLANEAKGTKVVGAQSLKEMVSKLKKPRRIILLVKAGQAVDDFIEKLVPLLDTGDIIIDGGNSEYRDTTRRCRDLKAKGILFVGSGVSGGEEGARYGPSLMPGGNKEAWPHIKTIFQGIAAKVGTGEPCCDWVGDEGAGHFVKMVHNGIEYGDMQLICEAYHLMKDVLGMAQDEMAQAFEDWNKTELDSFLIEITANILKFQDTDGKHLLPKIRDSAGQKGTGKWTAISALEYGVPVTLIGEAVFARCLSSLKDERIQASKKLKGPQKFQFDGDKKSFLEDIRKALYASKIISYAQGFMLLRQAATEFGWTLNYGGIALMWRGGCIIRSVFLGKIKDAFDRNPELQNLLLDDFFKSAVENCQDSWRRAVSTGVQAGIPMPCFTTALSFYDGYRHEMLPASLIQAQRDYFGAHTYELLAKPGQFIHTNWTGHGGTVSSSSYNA
Mitogen-activated protein kinase 7 (Homo sapiens), sequence (Q13164 whole entry, looked up, the tested form may be a part): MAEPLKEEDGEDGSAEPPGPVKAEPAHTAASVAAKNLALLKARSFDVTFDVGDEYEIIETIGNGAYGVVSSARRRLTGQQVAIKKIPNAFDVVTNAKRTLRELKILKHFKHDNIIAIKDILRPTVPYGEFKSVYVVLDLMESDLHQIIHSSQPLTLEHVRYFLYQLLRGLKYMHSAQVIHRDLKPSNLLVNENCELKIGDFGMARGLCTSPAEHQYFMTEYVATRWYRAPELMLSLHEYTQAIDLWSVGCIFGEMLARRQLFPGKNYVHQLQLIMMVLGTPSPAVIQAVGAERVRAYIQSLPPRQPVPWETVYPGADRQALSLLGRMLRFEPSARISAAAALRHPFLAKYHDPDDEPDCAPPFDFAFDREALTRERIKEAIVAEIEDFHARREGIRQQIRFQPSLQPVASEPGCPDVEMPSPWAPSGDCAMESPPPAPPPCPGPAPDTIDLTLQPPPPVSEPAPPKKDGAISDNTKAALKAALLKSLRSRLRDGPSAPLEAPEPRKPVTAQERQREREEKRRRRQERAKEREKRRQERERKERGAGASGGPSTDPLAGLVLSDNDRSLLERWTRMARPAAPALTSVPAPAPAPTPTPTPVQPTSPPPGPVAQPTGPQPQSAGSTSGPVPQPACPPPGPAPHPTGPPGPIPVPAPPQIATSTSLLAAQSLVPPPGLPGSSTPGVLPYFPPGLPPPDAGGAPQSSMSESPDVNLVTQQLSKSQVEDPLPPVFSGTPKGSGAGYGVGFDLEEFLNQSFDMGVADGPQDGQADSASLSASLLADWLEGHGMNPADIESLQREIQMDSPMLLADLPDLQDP
NAD(+) hydrolase SARM1 (Homo sapiens), sequence (Q6SZW1 whole entry, looked up, the tested form may be a part): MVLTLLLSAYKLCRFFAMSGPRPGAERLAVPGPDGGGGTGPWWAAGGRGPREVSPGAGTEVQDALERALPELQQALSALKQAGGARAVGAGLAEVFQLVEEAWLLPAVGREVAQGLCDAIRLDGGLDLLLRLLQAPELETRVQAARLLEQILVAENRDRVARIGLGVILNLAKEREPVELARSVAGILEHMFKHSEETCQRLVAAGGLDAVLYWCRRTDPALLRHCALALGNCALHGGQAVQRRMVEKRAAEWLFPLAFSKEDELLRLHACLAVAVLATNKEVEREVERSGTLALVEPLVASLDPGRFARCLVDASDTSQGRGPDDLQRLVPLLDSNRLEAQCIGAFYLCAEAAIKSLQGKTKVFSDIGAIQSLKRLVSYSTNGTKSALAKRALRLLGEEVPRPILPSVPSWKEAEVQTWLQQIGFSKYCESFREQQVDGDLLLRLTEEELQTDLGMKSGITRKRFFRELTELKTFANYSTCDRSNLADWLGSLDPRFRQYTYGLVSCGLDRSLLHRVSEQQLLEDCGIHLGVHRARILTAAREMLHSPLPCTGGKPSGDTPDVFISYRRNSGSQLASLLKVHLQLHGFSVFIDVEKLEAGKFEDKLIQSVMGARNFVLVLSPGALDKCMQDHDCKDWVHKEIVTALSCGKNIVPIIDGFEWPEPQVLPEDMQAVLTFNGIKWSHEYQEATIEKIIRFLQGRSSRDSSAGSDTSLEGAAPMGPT

In general, inhibition refers to the drop in the measured response relative to a control, in per cent. Regarding `COc1ccc(OC)c(C(O)C(C)N)c1` (centres undefined), the nuclear beta-catenin stimulation is -1.8% (inactive) in [1] (at 10 µM) and -1.1% in assay [1] (stimulation, at 2 µM). In addition, the insulin secretion stimulation in assay [2] is -0.1% (inactive). In addition, the viability decrease in [3] is 4% (inactive). Also, the tube area decrease in [4] was -6.6% (inactive). The GLP1 secretion stimulation in [5] is -3.9% (inactive). Also, the inhibition of viability in assay [6] is -3% (inactive). Moreover, the figures for the viability decrease (inhibition) in assay [7] and in assay [8] were -2.5% (inactive) and -4.2% (inactive), respectively. Further, the inhibition in [9] is 11.8% (inactive). Further, the red/green cell ratio (normalised) in [10] was 0.84 (inactive). The normalised cell number was 1.33 in assay [10] (setting [21]) and 1.11 in [10] (setting [22]). For the same compound, the activity remaining in [11] was 103% (inactive). Moreover, the fold change was 1.09 (inactive) and 0.79 (inactive) and 0.922 (inactive) in [12] (stronger effect = lower value); 1.23 and 1.51 and 0.904 in [12] (measured here: relative caspase fold change +Dox/-Dox). The cell count is 11000 and 8690 and 11600 in [12] (measured here: total cells with miR-34 induction, stronger effect = lower value); 10000 and 11000 and 12600 in [12] (measured here: total cells without miR-34 induction). Further, the results for the z-score in assay [13] (setting [23]), in assay [13] (setting [24]) and in [16] were 0.379 (inactive), 0.108 and 0.13 (inactive), respectively. In addition, the remaining NAD in assay [14] was 10 nM (inactive). In [15], the luciferase signal was 104 AU (inactive).
For the compound `O=C(CBr)Nc1ccc(Cl)cc1C(=O)c1ccccc1F`, the nuclear beta-catenin stimulation is -1.3% (inactive) in assay [1] (at 10 µM) and -1% in assay [1] (stimulation, at 2 µM). Besides, in [2], the insulin secretion stimulation is 18.8% (inactive). Further, the viability decrease in [3] is 84.8% (active). Also, the tube area decrease in assay [4] was 108% (active). Besides, the GLP1 secretion stimulation in assay [5] is 21.4% (active). Further, in assay [6], the inhibition of viability was 57.5% (active). Further, the figures for the viability decrease (inhibition) in assay [7] and in [8] were 95.3% (active) and 64.7% (active), respectively.
On to `CC(C)C(Br)C(=O)NC(N)=O` (centres undefined), for which the nuclear beta-catenin stimulation in assay [1] (at 10 µM) is 0.6% (inactive); in [1] (stimulation, at 2 µM), 1%. Besides, the insulin secretion stimulation in assay [2] is -0.4% (inactive). The viability decrease in assay [3] is -0.05% (inactive). Also, in assay [4], the tube area decrease was 1.7% (inactive). Besides, in assay [5], the GLP1 secretion stimulation is -0.8% (inactive). For the same compound, the inhibition of viability in assay [6] was -3% (inactive). Moreover, the values for the viability decrease (inhibition) in [7] and in assay [8] were 4.9% (inactive) and 1% (inactive), respectively.
The viability is a per cent measure of how many cells are alive, often set against a control. As to `NCC(O)c1ccc(O)cc1` (centres undefined), in assay [17], the score stood at 1.11. Besides, in [18], the cytochrome c release ratio was determined as 0.99. Besides, in assay [19], the inhibition of aggregation amounted to 55.6%. Moreover, the parasite load remaining in assay [20] is 79.5% (inactive) and 84.6% (inactive). Further, the viability in [20] was 96% and 67.9%. The nuclear beta-catenin stimulation in assay [1] (at 10 µM) is -0.4% (inactive); in assay [1] (stimulation, at 2 µM) it was 0.8%. In addition, in assay [2], the insulin secretion stimulation is -2.1% (inactive). Besides, in assay [3], the viability decrease was -4.35% (inactive). In assay [4], the tube area decrease is -17.5% (inactive). The GLP1 secretion stimulation in assay [5] is 1.6% (inactive). Further, the inhibition of viability in assay [6] is -5% (inactive). The viability decrease (inhibition) in [7] is 18.2% (inactive); in assay [8] it was 1.65% (inactive). In addition, the inhibition in [9] is 8.94% (inactive). The red/green cell ratio (normalised) in [10] was 1 (inactive). The normalised cell number in assay [10] (setting [21]) was 0.98; in assay [10] (setting [22]), 0.97. The activity remaining in assay [11] was 125% (inactive). Further, the z-score was -0.301 (inactive) and 0.485 (inactive) in assay [13] (setting [23]); -0.195 and -0.00807 in assay [13] (setting [24]); 0.63 (inactive) and -0.045 (inactive) in assay [16]. Further, in [14], the remaining NAD was 10 nM (inactive). Moreover, the luciferase signal in assay [15] was 80 AU (inactive).
Turning to `O=[N+]([O-])/N=C1\NCCN1Cc1ccc(Cl)nc1`, the nuclear beta-catenin stimulation is 0.9% (inactive) in [1] (at 10 µM) and 1.2% in [1] (stimulation, at 2 µM). For the same compound, the insulin secretion stimulation in assay [2] is -1.2% (inactive). Further, the viability decrease in assay [3] was -10.2% (inactive). In addition, the tube area decrease in assay [4] was -4.1% (inactive). Further, the GLP1 secretion stimulation in assay [5] was -2% (inactive). The inhibition of viability in [6] is 9.4% (inactive). Further, the viability decrease (inhibition) in [7] is 27.9% (inactive); in [8], -0.3% (inactive). For the same compound, the inhibition in assay [9] was -7.9% (inactive).
For `COCC(=O)N(c1c(C)cccc1C)C(C)C(=O)OC` (centres undefined), the nuclear beta-catenin stimulation is 0.1% (inactive) in assay [1] (at 10 µM) and 0.5% in [1] (stimulation, at 2 µM). Besides, the insulin secretion stimulation in assay [2] is -1.7% (inactive). Further, the viability decrease in [3] was -0.7% (inactive). Also, the tube area decrease in assay [4] was -6.8% (inactive). In addition, in assay [5], the GLP1 secretion stimulation was 1.9% (inactive). Besides, the inhibition of viability in assay [6] is -27% (inactive). For the same compound, the viability decrease (inhibition) in [7] was 1.1% (inactive); in assay [8] it was 8.85% (inactive).
